Structures can show the parent of a compound that is named as a salt.
What was measured:
Settings in all cases: 10 µM; exposure time 6 h
[1] = test system: Danio rerio larvae (5 dpf); assay: difference in excitability vs DMSO (percentage points); higher = more excitable than DMSO
In short: (§1)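 Library compounds were tested at 10 µM final in 100 µL egg water on wild-type 5 dpf zebrafish larvae in 96-well plates for 6 h, with 48 larvae per compound. After 3 h, plates at 28.5 ℃ were imaged every 6 s during a 3-h run of moving lines and 100 ms, 400Hz tones. Behaviours were quantified by Z-LaP Tracker and reported as the compound mean less the vehicle control mean, in percentage points.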

[2] = test system: Danio rerio larvae (5 dpf); assay: difference in startle response vs DMSO (percentage points); higher = stronger startle than DMSO
In short: as §1

[3] = test system: Danio rerio larvae (5 dpf); assay: difference in activity during first hour vs DMSO (percentage points); higher = more activity than DMSO
In short: as §1

[4] = test system: Danio rerio larvae (5 dpf); assay: difference in habituation to acoustic stimuli vs DMSO (percentage points); higher = more habituation than DMSO
In short: as §1

[5] = test system: Danio rerio larvae (5 dpf); assay: difference in combined optomotor response to red, green and blue moving lines vs DMSO (percentage points); higher = stronger optomotor response than DMSO
In short: as §1

SMILES | difference in excitability [1] | difference in startle response [2] | difference in activity during first hour [3] | difference in habituation to acoustic stimuli [4] | difference [5]
Cc1cc(/C=C/C#N)cc(C)c1Nc1ccnc(Nc2ccc(C#N)cc2)n1 [Rilpivirine] | 9.16 | -10.5 | -18.2 | -9.2 | -12.5
CC(C)(C)NC(=O)[C@@H]1C[C@@H]2CCCC[C@@H]2CN1C[C@@H](O)[C@H](Cc1ccccc1)NC(=O)[C@H](CC(N)=O)NC(=O)c1ccc2ccccc2n1 [Saquinavir (mesylate)] | 9.2 | -1.02 | 0.593 | 0.0845 | -1.01
CC(=O)O[C@H]1C(=O)[C@@]2(C)[C@H]([C@H](OC(=O)c3ccccc3)[C@]3(O)C[C@H](OC(=O)[C@H](O)[C@@H](NC(=O)c4ccccc4)c4ccccc4)C(C)=C1C3(C)C)[C@]1(OC(C)=O)CO[C@@H]1C[C@@H]2O [Paclitaxel] | -11.7 | -1.74 | -4.46 | 3.51 | -2.9
COc1cc2/c(=N/c3ccc(Br)cc3F)nc[nH]c2cc1OCC1CCN(C)CC1 [Vandetanib] | 12.1 | -1.93 | -4.76 | 5.41 | 6.09
Cc1ccsc1C(=CCCN1CCC[C@@H](C(=O)O)C1)c1sccc1C [Tiagabine (hydrochloride)] | 6.86 | 2.66 | 17.9 | 5.1 | -1.64
CNCCCC12CCC(c3ccccc31)c1ccccc12 [Maprotiline (hydrochloride)] | -2.87 | 5.37 | -7.95 | 0.965 | 2.3
CC[C@@H]1C(=O)OC[C@@H]1Cc1cncn1C [(+)-Pilocarpine (hydrochloride)] | 9.24 | -3.79 | -22.2 | 5.07 | -5.32
CCOc1ccc(Cc2cc([C@]34OC[C@](CO)(O3)[C@@H](O)[C@H](O)[C@H]4O)ccc2Cl)cc1 [Ertugliflozin] | 0.00277 | -5.35 | 3.38 | 4.89 | 1.51
OB1OCc2cc(F)ccc21 | 13.7 | -1.36 | -11.7 | 2.38 | 4.85
CC(C)[N+](C)(CCOC(=O)C1c2ccccc2Oc2ccccc21)C(C)C [Propantheline (bromide)] | 4.4 | 5.21 | 4.15 | 4.81 | 5.08
O=C(O)CCNC(=O)c1ccc(/N=N/c2ccc(O)c(C(=O)O)c2)cc1 [Balsalazide] | 4.51 | 9.09 | 15 | 1.8 | 4.25
OC[C@H]1O[C@@H](n2cnc3c2N=CNC[C@H]3O)C[C@@H]1O [Pentostatin] | 4.36 | -6.74 | 2.27 | 0.584 | 3.35
CC1=C(C(=O)O)N2C(=O)[C@@H](NC(=O)[C@H](N)c3ccc(O)cc3)[C@H]2SC1 [Cefadroxil (hydrate)] | 4.89 | -1.88 | 6.54 | -3.34 | 7.44
CCN[C@H]1C[C@H](C)S(=O)(=O)c2sc(S(N)(=O)=O)cc21 [Dorzolamide (hydrochloride)] | -4.82 | -3.95 | 4.07 | 2.29 | 3.26
CC(=O)Oc1ccccc1C(=O)Nc1ncc([N+](=O)[O-])s1 [Nitazoxanide] | 12.9 | -13.9 | -14.8 | -12.4 | -17.8
Cc1ncc([N+](=O)[O-])n1CC(C)O (stereo not given) [Secnidazole] | 4.12 | -1.25 | 19.9 | -6.46 | 6.66
NC(=O)OCC(COC(N)=O)c1ccccc1 [Felbamate] | -5.58 | 2.01 | 9.63 | -0.648 | 2.98
CC[C@@]1(O)C(=O)OCc2c1cc1n(c2=O)Cc2cc3c(CN(C)C)c(O)ccc3nc2-1 [Topotecan (hydrochloride)] | 4.94 | -0.393 | 0.473 | -4.39 | 1.01
CCCCC[C@H](O)CC[C@@H]1[C@H]2Cc3cccc(OCC(=O)O)c3C[C@H]2C[C@H]1O [Treprostinil] | -4.04 | -1.85 | 4.94 | -2.5 | -6.11
C=C1[C@H](CO)[C@@H](O)C[C@@H]1n1cnc2c(=O)[nH]c(N)nc21 [Entecavir (hydrate)] | -1.86 | 2.04 | -1.96 | 5.32 | 0.96
CC(C)(Oc1ccc(C(=O)c2ccc(Cl)cc2)cc1)C(=O)O [Fenofibric Acid] | 2.08 | 4.69 | 11.8 | 0.387 | 6.16
Nc1cc(N2CCCCC2)nc(N)[n+]1[O-] [Minoxidil] | 2.04 | 3.09 | -1.78 | -5.41 | -0.063
CO/N=C1\CN(c2nc3c(cc2F)c(=O)c(C(=O)O)cn3C2CC2)CC1CN (stereo not given) [Gemifloxacin (mesylate)] | 7.63 | 9.12 | 11 | -1.77 | 2.04
CC(C)(C)NCC(O)c1ccc(O)c(CO)c1 (stereo not given) [Salbutamol] | 8.67 | 1.17 | 20.7 | -4.78 | 5.67
CCC(=O)NCC[C@@H]1CCc2ccc3c(c21)CCO3 [Ramelteon] | 33 | 0.219 | -13.3 | -1.29 | 6.65

SMILES | difference in excitability [1] | difference in startle response [2] | difference in activity during first hour [3] | difference in habituation to acoustic stimuli [4] | difference [5]
COc1cccc(N2CCN(C3=Nc4c(F)cccc4[C@H](CC(=O)O)N3c3cc(C(F)(F)F)ccc3OC)CC2)c1 [Letermovir] | 9.24 | -3.2 | 13.2 | -5.75 | -3.3
Cc1cccc(Nc2ccncc2S(=O)(=O)NC(=O)NC(C)C)c1 [Torasemide] | 6.87 | -10.7 | 6.15 | -5.49 | -5.29
CC(C(=O)O)c1ccc(-c2ccccc2)c(F)c1 (racemic) [(±)-Flurbiprofen] | 17.6 | -8.24 | 15 | -6.69 | -3.74
CCOc1ccc(Cc2cc([C@@H]3O[C@H](CO)[C@@H](O)[C@H](O)[C@H]3O)ccc2Cl)cc1 [Dapagliflozin] | -2.18 | 0.361 | -2.82 | -5.36 | 5.64
CCN[C@H]1CN(CCCOC)S(=O)(=O)c2sc(S(N)(=O)=O)cc21 [Brinzolamide] | 2.16 | -4.77 | -5.26 | -5.35 | 1.28
CCCCCCCCCCCCCCCC(=O)OC/C=C(C)/C=C/C=C(C)/C=C/C1=C(C)CCCC1(C)C [Retinyl Palmitate] | 6.81 | 5.22 | 3.08 | 2.4 | -4.44
Nc1nc(Cl)nc2c1ncn2[C@@H]1O[C@H](CO)[C@@H](O)[C@@H]1F [Clofarabine] | -0.183 | -0.201 | 0.725 | 2.7 | 1.77
Nc1[nH]c(=O)ncc1F [5-Fluorocytosine] | 0.317 | 1.12 | -10.7 | -2.78 | 2.67
C[C@H](Nc1ncnc2nc[nH]c12)c1cc2cccc(Cl)c2c(=O)n1-c1ccccc1 | -1.93 | 2.84 | 12.8 | 2.7 | 8.44
C=CC[C@@H]1/C=C(\C)C[C@H](C)C[C@H](OC)[C@H]2O[C@@](O)(C(=O)C(=O)N3CCCC[C@H]3C(=O)O[C@H](/C(C)=C/[C@@H]3CC[C@@H](O)[C@H](OC)C3)[C@H](C)[C@@H](O)CC1=O)[C@H](C)C[C@@H]2OC | 27 | -6.28 | 5.28 | -10.2 | -13.7
CCC1(C)CC(=O)NC1=O (stereo not given) [Ethosuximide] | 2.89 | 4.52 | -3.89 | 4.09 | 0.956
CCCCC[C@H](O)/C=C/[C@@H]1[C@H]2C/C(=C/CCCC(=O)O)O[C@H]2C[C@H]1O [Prostaglandin I2 (sodium salt)] | 0.101 | 3.79 | 11.9 | 1.5 | 4.02
CC(=O)O[C@H]1Cc2ccccc2N(C(N)=O)c2ccccc21 [Eslicarbazepine Acetate] | -1.41 | -0.316 | -0.636 | -4.75 | -2.32
COc1cc(C(=O)NCc2ccc(OCCN(C)C)cc2)cc(OC)c1OC [Trimethobenzamide (hydrochloride)] | -3.22 | 1.06 | -0.789 | 2.91 | -5.61
NC(=O)N[C@@H](CCC(=O)O)C(=O)O [N-Carbamyl-L-Glutamic Acid] | 5.63 | -0.75 | 17.4 | 3.65 | 8.31
Cc1cc(NS(=O)(=O)c2ccc(N)cc2)no1 [Sulfamethoxazole] | 0.0564 | 4.25 | 9.59 | 3.04 | 8.31
O=c1[nH]c(=O)n([C@H]2C[C@H](O)[C@@H](CO)O2)cc1C(F)(F)F [Trifluorothymidine] | -0.163 | -3.06 | 5.45 | -4.69 | 1.93
CCN(CC)C(=O)/C(C#N)=C/c1cc(O)c(O)c([N+](=O)[O-])c1 [Entacapone] | 5.12 | -3.47 | 4.7 | 3.38 | 3.62
Clc1ccc2nsnc2c1NC1=NCCN1 [Tizanidine (hydrochloride)] | 1.85 | 4.3 | -8.71 | 1.04 | -0.822
Cn1cnc([N+](=O)[O-])c1Sc1ncnc2[nH]cnc12 [Azathioprine] | -3.13 | 3.25 | -3.18 | 4.62 | 1.19
CC[C@H]1OC(=O)[C@H](C)[C@@H](O[C@H]2C[C@@](C)(OC)[C@@H](O)[C@H](C)O2)[C@H](C)[C@@H](O[C@@H]2O[C@H](C)C[C@H](N(C)C)[C@H]2O)[C@](C)(O)C[C@@H](C)C(=O)[C@H](C)[C@@H](O)[C@]1(C)O [Erythromycin] | 4.99 | -6.73 | 13.1 | -0.584 | 9.53
O=P(O)(O)C(O)(Cn1ccnc1)P(=O)(O)O [Zoledronic Acid (hydrate)] | -0.91 | -0.172 | 2.53 | 0.128 | 6.76
Cc1[nH]cnc1CN1CCc2c(c3ccccc3n2C)C1=O [Alosetron (hydrochloride)] | -3.91 | 3.08 | 8.78 | 3.46 | 8.63
CN(C)c1nc(N(C)C)nc(N(C)C)n1 [Altretamine] | -0.899 | -2.53 | -6.9 | -1.7 | 0.893

From the supplement of paper PMC10515830
